Test results: ChEMBL document CHEMBL4513146, “CO-ADD screening of Karazin Kharkiv National University (Ukraine) compounds”
Entries with a potency or affinity are not part of this list.

Assays:
Staphylococcus aureus = conditions: Concentration 32 ug.mL-1;; ASSAY_TEST Inhibition of Bacterial Growth; detection method Absorption (OD600); MEDIA CAMHB; plate type 384well; NBS; CORNING #3640; time 18 hr
Escherichia coli = conditions: Concentration 32 ug.mL-1;; ASSAY_TEST Inhibition of Bacterial Growth; detection method Absorption (OD600); MEDIA CAMHB; plate type 384well; NBS; CORNING #3640; time 18 hr

Row | SMILES | Inhibition (Staphylococcus aureus) | Inhibition (Escherichia coli)
1 | CC(C)(C)OC(=O)CN(c1ccc2c(c1)OCCO2)S(=O)(=O)c1ccc2nncn2c1 | 6.06% | -4.04%
2 | Cc1ccccc1Cn1nc2c(=O)n(-c3cccc(Cl)c3C)ccn2c1=O | -10.1% | -10.57%
3 | CCOc1ccccc1NC(=O)Cn1nc2c(N3CCN(c4ccccc4)CC3)nccn2c1=O | 1.85% | -3.13%
4 | Cc1ccccc1NC(=O)Cn1nc2ccc(SC3CCCCC3)nn2c1=O | 2.21% | -7.39%
5 | COc1ccc(-c2cc3c4nnc(CCC(=O)NCc5ccc6c(c5)OCO6)n4ccn3n2)cc1 | -1.19% | 5.34%
6 | COc1ccc(NC(=O)Cn2nc3ccc(-c4ccc(Cl)cc4)nn3c2=O)cc1OC | -0.18% | -4.63%
7 | CCCCc1ccc(NC(=O)CSc2nc3ccccc3n3c(CC)nnc23)cc1 | 10.38% | -2.23%
8 | Cc1cc2nn(CC(=O)Nc3cc(F)cc(F)c3)c(=O)n2c(Nc2ccc(F)c(C)c2)n1 | 7.29% | -2.56%
9 | Cc1cc(C)c(NC(=O)Cn2nc3ccc(-c4ccc(C)c(C)c4)nn3c2=O)c(C)c1 | -8.09% | -15.6%
10 | CCOc1ccccc1NC(=O)Cn1nc2c(Oc3ccccc3)nccn2c1=O | 5.93% | -3.4%
11 | Cc1ccc(-c2ccc3nn(Cc4ccc(Cl)cc4)c(=O)n3n2)cc1C | -1.51% | -5.81%
12 | Cc1ccc(NC(=O)Cn2nc3ccc(SC(C)(C)C)nn3c2=O)cc1Cl | 3.27% | -0.69%
13 | CCc1nnc2c(SCC(=O)Nc3ccc4c(c3)OCCO4)nc3ccccc3n12 | -7.96% | 3.84%
14 | Cc1nc(-c2ccccc2)cc2nn(CC(=O)Nc3ccc4c(c3)OCO4)c(=O)n12 | 14.7% | -4.44%
15 | COc1cc(NC(=O)Cn2nc3ccc(SC(C)(C)C)nn3c2=O)cc(OC)c1OC | 10.38% | 1.07%
16 | Cc1oc(-c2ccccc2)nc1CSc1nc2ccccc2n2c(C(C)C)nnc12 | -2.26% | -5.26%
17 | O=C(CSc1nnc2c(=O)n(-c3ccc(F)cc3)ccn12)N1CCN(c2ccccc2F)CC1 | 14.78% | -0.33%
18 | CC(C)NC(=O)CCn1c(=O)c2cc(Cl)ccc2n2c(=O)n(CC#N)nc12 | 0.39% | -9.95%
19 | Cc1cc2nn(CC(=O)N3CCOCC3)c(=O)n2c(Nc2ccc(C)c(F)c2)n1 | 15.64% | -0.78%
20 | CSc1cccc(NC(=O)Cn2nc3c(SCc4ccc(Cl)cc4)nccn3c2=O)c1 | -9.65% | -9.35%
21 | CCc1nnc2c(=O)n(CC(=O)Nc3ccc4c(c3)OCCO4)c3ccccc3n12 | 2.09% | -4.51%
22 | Cc1cccc(NC(=O)Cn2nc3c4cc(-c5ccc(Cl)cc5)nn4ccn3c2=O)c1C | 5.13% | -1.29%
23 | COc1ccc(CNC(=O)Cn2nc3c(N4CCOCC4)nccn3c2=O)cc1 | 22.13% | 3.1%
24 | CC(C)c1ccc(CNC(=O)CCc2nnc3c(N4CCCCC4)nc4ccccc4n23)cc1 | 3.73% | -5.19%

Row | SMILES | Inhibition (Staphylococcus aureus) | Inhibition (Escherichia coli)
25 | O=C(Cn1nc2c(Oc3ccccc3)nc3ccccc3n2c1=O)Nc1ccc2c(c1)OCO2 | 13.59% | 2.6%
26 | NC(=O)C1CCN(C(=O)CCc2nnc3c(N4CCCCC4)nc4ccccc4n23)CC1 | 14.39% | 0.84%
27 | CC(C)NC(=O)Cn1nc2nc(Nc3ccc(F)cc3)ccn2c1=O | 8.74% | -2.64%
28 | Cc1ccc(-c2ccc3nn(CC(=O)NC4CCCCC4)c(=O)n3n2)cc1C | 8.8% | 0.07%
29 | Cc1ccc(C(=O)CSc2nnc3c(=O)n(-c4ccc(F)cc4)ccn23)c(C)c1 | 7.85% | -6%
30 | Cc1ccc(C)c(CSc2nnc3c(=O)n(-c4ccc(F)c(F)c4)ccn23)c1 | 21.94% | -0.2%
31 | Cc1ccc(NC(=O)Cn2nc3c(SC4CCCCC4)nccn3c2=O)cc1F | 10.42% | -1.05%
32 | O=C(Cn1nc2c3cc(-c4ccc(F)cc4)nn3ccn2c1=O)Nc1ccccc1 | -11.01% | -1.34%
33 | COC(=O)c1cccc(NC(=O)Cn2nc3c(Sc4ccc(C)cc4C)nccn3c2=O)c1 | 10.39% | -5.72%
34 | Cc1ccccc1-c1noc(Cn2nc3ccc(-c4ccccc4)nn3c2=O)n1 | -12.29% | -7.81%
35 | Cc1ccc(Oc2nccn3c(=O)n(CC(=O)Nc4ccc(C)cc4Cl)nc23)cc1 | 6.09% | 0.24%
36 | O=C(Cn1nc2n(CCc3ccccc3)c(=O)c3ccccc3n2c1=O)Nc1ccc2c(c1)OCO2 | -2.08% | -8.34%
37 | O=C(Cn1nc2c(N3CCOCC3)nccn2c1=O)NCc1ccc(F)cc1 | 19.72% | 0.87%
38 | Cc1cc2nn(CC(=O)Nc3cc(F)cc(F)c3)c(=O)n2c(Nc2ccccc2C)n1 | 5.53% | -3.12%
39 | Cc1ccc(NC(=O)Cn2nc3c4cc(-c5ccc(Cl)cc5)nn4ccn3c2=O)cc1F | 11.6% | 6.51%
40 | O=C(Cn1nc2nc(Nc3ccc(F)cc3)ccn2c1=O)Nc1ccc(F)cc1 | -16.48% | -2.62%
41 | Cc1cccc(C)c1NC(=O)Cn1nc2n(C)c(=O)c3c(c(-c4ccccc4)cn3C)n2c1=O | 8.81% | 0.54%
42 | Cc1cc2nn(CC(=O)NCc3ccccc3)c(=O)n2c(-c2ccc(C(F)(F)F)cc2)n1 | 13.36% | -8.01%
43 | CC(C)c1nnc2c(SCC(=O)Nc3ccc(F)cc3F)nc3ccccc3n12 | 6.8% | 1.07%
44 | CC(C)CCn1c(=O)c2sccc2n2c(=O)n(CC(=O)N(C)c3ccccc3)nc12 | -2.05% | -10.35%
45 | COc1cccc(CN(c2ccc(F)cc2)S(=O)(=O)c2cccn3cnnc23)c1 | -5.01% | -3.63%
46 | COc1ccc(-c2cc3c4nn(CC(=O)Nc5ccc(C)c(F)c5)c(=O)n4ccn3n2)cc1 | 0.97% | 2.58%
47 | CCc1nnc2c(SCC(=O)Nc3cc(Cl)ccc3OC)nc3ccccc3n12 | 7.98% | 4.84%
48 | CCc1ccccc1Sc1nccn2c(=O)n(CC(=O)Nc3c(C)cccc3C)nc12 | 13.44% | 0%

Row | SMILES | Inhibition (Staphylococcus aureus) | Inhibition (Escherichia coli)
49 | CC(C)c1ccc(NC(=O)Cn2nc3c(SCc4ccccc4)nccn3c2=O)cc1 | 1.97% | -7.26%
50 | COc1ccc(NC(=O)Cn2nc3c(SCc4ccc(Cl)cc4)nccn3c2=O)cc1 | 4.07% | -0.18%
51 | Cc1cc(C)cc(N(Cc2ccc(F)cc2)S(=O)(=O)c2cccn3cnnc23)c1 | -4.06% | -5.96%
52 | CCOc1ccc(NC(=O)Cn2nc3ccc(-c4ccc(C)c(C)c4)nn3c2=O)cc1 | 3.86% | -6.73%
53 | CCc1ccc(NC(=O)Cn2nc3c(Oc4cccc(OC)c4)nccn3c2=O)cc1 | 5.31% | -1.12%
54 | CCCCc1ccc(NC(=O)Cn2nc3c(N4CC(C)CC(C)C4)nccn3c2=O)cc1 (configuration not stated) | -4.53% | -8.88%
55 | Cc1ccc(Sc2nccn3c(=O)n(CC(=O)Nc4ccc(Br)cc4)nc23)c(C)c1 | -1.98% | -4.39%
56 | Cc1cccc(NC(=O)CSc2nnc3c4cc(-c5ccc(F)cc5)nn4ccn23)c1C | -11.28% | -13.99%
57 | CC(C)c1ccc(N(Cc2cccc(Cl)c2)S(=O)(=O)c2cccn3cnnc23)cc1 | -3.13% | -8.14%
58 | COC(=O)c1ccc(CN(c2ccc(C)cc2)S(=O)(=O)c2ccc3nnc(C)n3c2)o1 | 4.75% | -4.99%
59 | Cc1ccccc1Oc1nc2ccccc2n2c(=O)n(CC(=O)Nc3ccccc3C(F)(F)F)nc12 | -0.26% | -3.73%
60 | O=C(CSc1nnc2ccc(C(=O)NCc3ccccc3)cn12)Nc1ccccc1Br | 7.29% | -1.34%
61 | COc1cc(OC)c(NC(=O)Cn2nc3ccc(SC4CCCCC4)nn3c2=O)cc1Cl | 7.67% | 5.95%
62 | Cc1ccc(-n2ccn3c(=O)n(Cc4cccc(F)c4)nc3c2=O)cc1C | -0.24% | -8.8%
63 | Cc1ccc(F)cc1NC(=O)CSc1nc2ccccc2n2c(C)nnc12 | 2.37% | 1.62%
64 | Cc1ccccc1CN(c1cccc(F)c1)S(=O)(=O)c1ccc2nncn2c1 | -9.31% | -3.51%
65 | COc1ccc(CCn2c(=O)c3sccc3n3c(=O)n(Cc4ccc(F)cc4)nc23)cc1OC | 2.92% | -0.5%
66 | O=C(CSc1nnc2c(=O)n(-c3ccccc3)ccn12)c1ccc(F)cc1 | 16.24% | -2%
67 | O=c1c2sccc2n2c(=S)[nH]nc2n1CC1CCCO1 (configuration not stated) | 3.07% | -0.32%
68 | COC(=O)c1ccc(NC(=O)Cn2nc3ccc(C(=O)NCc4ccccc4)cn3c2=O)cc1 | 12.92% | -2.38%
69 | Cc1ccc(NC(=O)Cn2nc3ccc(C(=O)NCc4ccccc4)cn3c2=O)c(Br)c1 | -7.88% | -9.76%
70 | COc1ccc(C(C)NC(=O)CCc2nnc3ccc(-c4ccc(C)cc4)nn23)cc1OC (configuration not stated) | 4.62% | 2.29%
71 | CCCCN(C)c1ccc2nnc(CCc3nc(-c4cccc(Br)c4)no3)n2n1 | 7.62% | -1.77%
